Measured values: PubChem BioAssay (NCATS)
“And” between values parts separate entries of the source, which are not always exact repeats. Identical values can stand only once. Results filed as inconclusive are left out. The source made the active and inactive calls. Unless noted, calls come from the whole dose curve; as a rule, active = well fitted curve in the direction sought with a large enough effect; inconclusive = small, poorly fitted or top-dose-only effect, or another doubt; inactive = no such curve, though single readings can be large; an effect the other way counts as inactive or inconclusive.

Experiments:
[1] = target: Cellular tumor antigen p53 (Homo sapiens) (UniProt P04637); assay: Primary qHTS for small molecule compounds that upregulate eGFP-tagged delta133p53alpha (in N-terminal) cells. (AID 2060322); details: NCI-H358 eGFP-delta133p53alpha fluorescence, 24 h; activation: hits give high values; note: nearly all actives have a fitted effect of over 75% in size; note: potency is the fitted concentration of half-maximal effect;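 for activation: series mostly up to about 56 µM; 0% = DMSO vehicle and 100% = reference activator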
Summary of the method: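 NCI-H358 cells pre-induced 24 h with 10 ng/ml doxycycline to express N-terminal eGFP-delta133p53alpha, then dosed 24 h at 37C without doxycycline; fixed, Hoechst-stained, GFP intensity by laser scanning cytometry, normalized to DMSO (0%) and 57.5 uM 5-azacytidine (100%).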

[2] = target: Cellular tumor antigen p53 (Homo sapiens) (UniProt P04637); assay: Primary qHTS for small molecule compounds that upregulate eGFP-tagged delta133p53alpha (in C-terminal) cells. (AID 2060324); note: potency is the fitted concentration of half-maximal effect
Summary of the method: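 NCI-H358 cells with doxycycline-inducible D133p53a-eGFP (C-terminal tag), pre-induced 24 h with 100 ng/ml doxycycline, plated 800/well in doxycycline-free medium and treated 24 h at 37 °C with compound titrations. Cells were then fixed and Hoechst-stained, and GFP intensity was read by laser scanning cytometry.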

[3] = target: Aldehyde dehydrogenase, mitochondrial (Homo sapiens) (UniProt P05091); assay: qHTS for Inhibitors of the Aldehyde Dehydrogenase Family (ALDH2) Validation screens (AID 2061302; active = well fitted inhibition curve with a large enough effect; title and protocol of this record describe different tests;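 note: plate controls were DMSO vehicle for no effect and maximal DPI positive control response for full effect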)
[4] = target: Retinaldehyde dehydrogenase 3 (Homo sapiens) (UniProt P47895); assay: qHTS for Inhibitors of the Aldehyde Dehydrogenase Family (ALDH1A3) Validation screen (AID 2061312); note: % is set by controls: 0 for no effect and ±100 for the full control effect; nearly all actives have a fitted effect of over 45% in size
[5] = target: Aldehyde dehydrogenase, mitochondrial (Homo sapiens) (UniProt P05091); assay: qHTS for Inhibitors of the Aldehyde Dehydrogenase Family (ALDH2) Primary screen (AID 2061308);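 note: plate controls were vehicle for no effect and reference inhibitor for full effect; nearly all actives have a fitted effect of over 55% in size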
[6] = target: Retinaldehyde dehydrogenase 3 (Homo sapiens) (UniProt P47895); assay: qHTS for Inhibitors of the Aldehyde Dehydrogenase Family (ALDH1A3) Primary screen (AID 2061315);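 note: plate controls were DMSO vehicle for no effect and reference inhibitor for full effect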
[7] = BET inhibitor-based combinations targeting novel dependencies in MECOM-rearranged (r) AML: SET-2 cell line (AID 2202231); details: SET-2 AML cells viability, CellTiter-Glo luminescence, 48 h; viability: hits give low values, series mostly up to about 46 µM;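 note: plate controls were DMSO treated cells for no effect and wells without cells for full effect; nearly all actives have a fitted effect of over 35% in size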
Summary of the method: (§1)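 Readout: CellTiter-Glo luminescence. Exposure: 48 h, 11 concentrations, 500 cells/well. Metric: AUC and within-line Z-AUC after DMSO/empty-well normalization.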

[8] = BET inhibitor-based combinations targeting novel dependencies in MECOM-rearranged (r) AML: OCI-AML3 cell line (AID 2202232); details: Potency: OCI-AML3 viability;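 note: series mostly up to about 46 µM; plate controls were DMSO vehicle wells for no effect and wells without cells for full effect; nearly all actives have a fitted effect of over 35% in size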
Summary of the method: as §1

[9] = BET inhibitor-based combinations targeting novel dependencies in MECOM-rearranged (r) AML: MV-4-11 cell line (AID 2202233);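 note: plate controls were DMSO for no effect and blank wells for full effect; nearly all actives have a fitted effect of over 45% in size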
Summary of the method: (§2)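 Seeding density was 500 cells/well, and drug exposure lasted 48 hr under standard culture conditions. Read-out used CellTiter-Glo reagent with a 15 min room-temperature incubation before luminescence measurement; AUC and Z-AUC summarize the normalized responses.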

[10] = BET inhibitor-based combinations targeting novel dependencies in MECOM-rearranged (r) AML: HNT-34 cell line (AID 2202234);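 note: plate controls were vehicle wells for no effect and cell-free wells for full effect; nearly all actives have a fitted effect of over 35% in size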
Summary of the method: as §2

[11] = BET inhibitor-based combinations targeting novel dependencies in MECOM-rearranged (r) AML: AML-191 cell line (AID 2202236;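 note: plate controls were vehicle wells for no effect and wells without cells for full effect; nearly all actives have a fitted effect of over 35% in size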)
Summary of the method: as §1

[12] = BET inhibitor-based combinations targeting novel dependencies in MECOM-rearranged (r) AML: AML-194 cell line (AID 2202237;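 note: plate controls were vehicle wells for no effect and wells without cells for full effect; nearly all actives have a fitted effect of over 40% in size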)
Summary of the method: as §1

[13] = target: Aldehyde dehydrogenase, mitochondrial (Homo sapiens) (UniProt P05091); assay: qHTS for Inhibitors of the Aldehyde Dehydrogenase Family (ALDH2) Confirmatory screens (AID 2061303; active = well fitted inhibition curve with a large enough effect; title and protocol of this record describe different tests; note: % is set by controls: 0 for no effect and ±100 for the full control effect; nearly all actives have a fitted effect of over 45% in size)
[14] = qHTS for Inhibitors of the Aldehyde Dehydrogenase Family (ALDH1A2, ALDH1A3, ALDH2, ALDH3A1) (AID 2061307); note: nearly all actives have a fitted effect of over 50% in size; for Potency: test system not described further here; potency is the fitted concentration of half-maximal effect
[15] = target: Aldehyde dehydrogenase 1A1 (Homo sapiens) (UniProt P00352); assay: qHTS for Inhibitors of the Aldehyde Dehydrogenase Family (ALDH1A1) Confirmatory screens (AID 2061316); note: nearly all actives have a fitted effect of over 65% in size; note: potency is the fitted concentration of half-maximal effect
[16] = target: Retinaldehyde dehydrogenase 3 (Homo sapiens) (UniProt P47895); assay: qHTS for Inhibitors of the Aldehyde Dehydrogenase Family (ALDH1A3) Confirmatory screens (AID 2061311); note: potency is the fitted concentration of half-maximal effect; nearly all actives have a fitted effect of over 60% in size
[17] = target: Retinal dehydrogenase 2 (Homo sapiens) (UniProt O94788); assay: qHTS for Inhibitors of the Aldehyde Dehydrogenase Family (ALDH1A2) Confirmation screens (AID 2061314); note: % is set by controls: 0 for no effect and ±100 for the full control effect; nearly all actives have a fitted effect of over 65% in size

Chain of Cellular tumor antigen p53 (Homo sapiens) (P04637 whole entry, looked up): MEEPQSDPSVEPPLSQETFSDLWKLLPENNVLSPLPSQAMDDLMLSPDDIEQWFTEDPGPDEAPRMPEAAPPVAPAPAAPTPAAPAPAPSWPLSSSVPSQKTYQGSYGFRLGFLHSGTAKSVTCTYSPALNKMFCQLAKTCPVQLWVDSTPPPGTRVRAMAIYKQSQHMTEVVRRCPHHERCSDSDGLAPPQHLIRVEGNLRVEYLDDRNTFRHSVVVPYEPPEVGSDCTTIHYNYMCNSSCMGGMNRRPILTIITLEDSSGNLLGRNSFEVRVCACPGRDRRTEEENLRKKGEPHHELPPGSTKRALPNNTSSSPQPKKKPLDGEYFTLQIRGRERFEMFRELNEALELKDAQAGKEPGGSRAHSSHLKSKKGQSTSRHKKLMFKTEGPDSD

CC(N)Cc1c[nH]c2ccc(O)cc12 (stereo not drawn)
inactive: activation [1] -0.781% | Potency [2] | Potency [3] | Potency [4]

O=C(N[C@H]1CN2CCC1CC2)c1ccc(Cl)cc1
inactive: activation [1] 0.903% and 6.33% and -27.4% | Potency [2] | Potency [3] | Potency [5] | Potency [4] | Potency [6] | viability [7] 112% | Potency [8] | Potency [9] | Potency [10] | Potency [11] | Potency [12]

CC(=O)OCC1=C(C(=O)O)N2C(=O)[C@@H](NC(=O)CCC[C@@H](N)C(=O)O)[C@H]2SC1
inactive: activation [1] 20.4% | Potency [2] | Potency [3] | Potency [4]

CNCCc1ccc(O)c(O)c1
inactive: activation [1] -26.5% | Potency [2] | Potency [3]

NC(=O)COc1c(F)cc(SCCNS(=O)(=O)c2ccccc2)cc1F
active: Potency [14] 11.3 µM | Potency [15] 14.2 µM
inactive: activation [1] -8.4% | Potency [2] | Potency [3] | Potency [13] | Potency [4]

CN1CCc2cc(O)cc3c2[C@H]1Cc1ccc(O)c(O)c1-3
active: Potency [16] 12.7 µM
inactive: activation [1] -32.2% | Potency [2] | Potency [3] | Potency [14] | Potency [17] | Potency [15]

CCn1cnc2c(Nc3cccc(Cl)c3)nc(N[C@@H]3CCCC[C@@H]3N)nc21
active: Potency [1] 6.01 µM | Potency [2] 5.36 µM
inactive: Potency [3]

CC(N)c1cccc(Cl)c1Cl (stereo not drawn)
inactive: activation [1] -35.4% | Potency [2] | Potency [3] | Potency [4]

NCC(O)c1ccc(O)cc1 (stereo not drawn)
inactive: activation [1] -4.18% and -26.8% | Potency [2] | Potency [3] | Potency [4]

Nc1ccc(CCN2CCN(c3cccc(C(F)(F)F)c3)CC2)cc1
inactive: activation [1] -62.8% | Potency [2] | Potency [3] | Potency [4]

NC(=NCCC[C@H](N)C(=O)O)N[N+](=O)[O-]
inactive: activation [1] -32.4% | Potency [2] | Potency [3] | Potency [4]

CC(C)(C)NCC(O)c1ccccc1Cl (stereo not drawn)
inactive: activation [1] 26.8% and -4.18% | Potency [2] | Potency [3] | Potency [4]

Oc1ccc2c3c1O[C@H]1c4[nH]c5c(c4C[C@@]4(O)[C@@H](C2)N(CC2CC2)CC[C@]314)C[C@@]1(O)[C@H]2Cc3ccc(O)c4c3[C@@]1(CCN2CC1CC1)[C@H]5O4
inactive: activation [1] 26.8% and -10.8% | Potency [2] | Potency [3] | Potency [4]

CC(C)NC(C)Cc1ccc(I)cc1 (stereo not drawn)
inactive: activation [1] -3.39% | Potency [2] | Potency [3] | Potency [4]

c1ccc2cc(CC3=NCCN3)ccc2c1
inactive: activation [1] -13.6% | Potency [2] | Potency [3] | Potency [4]

NCC(O)c1cc(O)c(O)cc1F (stereo not drawn)
inactive: activation [1] -23.1% | Potency [2] | Potency [3] | Potency [4]

Cc1nccc2c1[nH]c1ccccc12
inactive: activation [1] -18.9% | Potency [2] | Potency [3] | Potency [4]

c1ccc2sc(C3(N4CCCCC4)CCCCC3)cc2c1
inactive: activation [1] 14.7% | Potency [2] | Potency [3] | Potency [4]

CC(=O)[C@H]1CC[C@H]2[C@@H]3CC[C@H]4C[C@](C)(O)CC[C@]4(C)[C@H]3CC[C@]12C
inactive: activation [1] -8.47% and -37.3% | Potency [2] | Potency [3] | Potency [4]

COC(=O)N1CCN(C(=O)Cc2ccc(Cl)c(Cl)c2)C(CN2CCCC2)C1 (stereo not drawn)
inactive: activation [1] 5.56% | Potency [2] | Potency [3] | Potency [4]

NC1CC1c1ccccc1 (stereo not drawn)
inactive: activation [1] -3.62% and 6.08% | Potency [2] | Potency [3] | Potency [4]

NC(CCP(=O)(O)O)C(=O)O (stereo not drawn)
inactive: activation [1] -26.8% | Potency [2] | Potency [3] | Potency [4]

CCCN1CCC[C@@H]2Cc3[nH]ncc3C[C@H]21
inactive: activation [1] -5.86% and -11.2% and 2.09% | Potency [2] | Potency [3] | Potency [4]

O=C(O)CC[N+](=O)[O-]
inactive: activation [1] -18.9% | Potency [2] | Potency [3] | Potency [4]

O=c1[nH]oc2c1CCNC2
inactive: activation [1] -18.6% and 14.5% | Potency [2] | Potency [3] | Potency [4]

CP(=O)(O)C1=CCNCC1
inactive: activation [1] -37.6% | Potency [2] | Potency [3] | Potency [4]

NCc1cc(=O)[nH]o1
inactive: activation [1] 11.2% | Potency [2] | Potency [3] | Potency [4]

C[C@H](Cc1ccc2c(c1)OC(C(=O)O)(C(=O)O)O2)NC[C@H](O)c1cccc(Cl)c1
inactive: activation [1] -6.85% | Potency [2] | Potency [3] | Potency [4]

O=C1NCN(c2ccccc2)C12CCN(CC1COc3ccccc3O1)CC2 (stereo not drawn)
inactive: activation [1] -13.1% | Potency [2] | Potency [3] | Potency [4]
